From the supplement of paper PMC11732987, “Enantioselective OTUD7B fragment discovery through chemoproteomics screening and high-throughput optimisation” (Communications Chemistry, 2025)

Assays:
Test in all cases: log2 ratio of Biotin-Ahx-Ub-VS probe labelling (fragment/DMSO); higher = less target engagement (more negative = stronger competition), active = hit call of the paper (q ≤ 0.05, log2 ratio ≤ -1)
Conditions in all cases: compound concentration: 200 uM; treatment time: 3 h
ALG13 = molecular target: T1, ALG13 (UniProt Q9NP73)
T1 sequence (whole entry): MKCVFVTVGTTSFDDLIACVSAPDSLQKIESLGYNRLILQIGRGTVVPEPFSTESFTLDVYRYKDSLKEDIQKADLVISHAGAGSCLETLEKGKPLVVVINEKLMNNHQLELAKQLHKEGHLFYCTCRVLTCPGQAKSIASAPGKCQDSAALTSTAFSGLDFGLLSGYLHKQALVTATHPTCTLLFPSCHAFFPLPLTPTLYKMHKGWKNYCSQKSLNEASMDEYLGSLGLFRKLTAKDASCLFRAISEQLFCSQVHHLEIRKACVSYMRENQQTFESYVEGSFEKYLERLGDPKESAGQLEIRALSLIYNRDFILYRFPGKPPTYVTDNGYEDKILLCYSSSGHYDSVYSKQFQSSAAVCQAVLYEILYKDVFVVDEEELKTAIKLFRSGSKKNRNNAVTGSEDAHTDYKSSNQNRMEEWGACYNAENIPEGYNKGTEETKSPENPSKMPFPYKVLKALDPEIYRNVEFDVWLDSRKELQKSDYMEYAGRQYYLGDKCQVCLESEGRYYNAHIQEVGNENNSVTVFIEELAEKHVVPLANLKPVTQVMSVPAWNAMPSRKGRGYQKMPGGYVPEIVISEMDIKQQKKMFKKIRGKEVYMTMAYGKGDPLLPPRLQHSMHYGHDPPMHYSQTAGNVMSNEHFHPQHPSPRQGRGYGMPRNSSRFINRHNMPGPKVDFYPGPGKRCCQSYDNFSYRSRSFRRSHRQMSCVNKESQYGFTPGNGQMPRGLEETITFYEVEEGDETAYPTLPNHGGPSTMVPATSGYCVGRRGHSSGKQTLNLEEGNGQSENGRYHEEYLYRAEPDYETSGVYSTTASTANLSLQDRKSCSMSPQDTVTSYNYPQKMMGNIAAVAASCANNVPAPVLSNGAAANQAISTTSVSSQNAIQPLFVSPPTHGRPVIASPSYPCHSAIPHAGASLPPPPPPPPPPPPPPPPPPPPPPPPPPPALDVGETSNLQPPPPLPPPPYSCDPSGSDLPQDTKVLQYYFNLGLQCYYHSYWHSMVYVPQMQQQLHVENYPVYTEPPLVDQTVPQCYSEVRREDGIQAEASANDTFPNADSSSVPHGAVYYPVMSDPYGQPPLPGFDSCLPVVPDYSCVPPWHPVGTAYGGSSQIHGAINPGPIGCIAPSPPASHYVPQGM
Method in brief: (§1)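 Using Biotin-Ahx-Ub-VS at 0.5 µM final for 1 h, DUBs were labelled in HEK293T lysate (495 µg per sample) that had first been treated in triplicate with fragment at 200 µM or vehicle for 3 h. NeutrAvidin enrichment, LysC and trypsin digestion and diaPASEF LC-MS/MS followed. Spectronaut label-free quantities were global-median-normalised. Values are average log2 fragment/vehicle ratios by unpaired t-test, using proteins with ≥2 unique peptides.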

ATXN3 = ATXN3 (UniProt P54252)
Method in brief: as §1

BAP1 = molecular target: T2, BAP1 (UniProt Q92560)
T2 sequence (whole entry): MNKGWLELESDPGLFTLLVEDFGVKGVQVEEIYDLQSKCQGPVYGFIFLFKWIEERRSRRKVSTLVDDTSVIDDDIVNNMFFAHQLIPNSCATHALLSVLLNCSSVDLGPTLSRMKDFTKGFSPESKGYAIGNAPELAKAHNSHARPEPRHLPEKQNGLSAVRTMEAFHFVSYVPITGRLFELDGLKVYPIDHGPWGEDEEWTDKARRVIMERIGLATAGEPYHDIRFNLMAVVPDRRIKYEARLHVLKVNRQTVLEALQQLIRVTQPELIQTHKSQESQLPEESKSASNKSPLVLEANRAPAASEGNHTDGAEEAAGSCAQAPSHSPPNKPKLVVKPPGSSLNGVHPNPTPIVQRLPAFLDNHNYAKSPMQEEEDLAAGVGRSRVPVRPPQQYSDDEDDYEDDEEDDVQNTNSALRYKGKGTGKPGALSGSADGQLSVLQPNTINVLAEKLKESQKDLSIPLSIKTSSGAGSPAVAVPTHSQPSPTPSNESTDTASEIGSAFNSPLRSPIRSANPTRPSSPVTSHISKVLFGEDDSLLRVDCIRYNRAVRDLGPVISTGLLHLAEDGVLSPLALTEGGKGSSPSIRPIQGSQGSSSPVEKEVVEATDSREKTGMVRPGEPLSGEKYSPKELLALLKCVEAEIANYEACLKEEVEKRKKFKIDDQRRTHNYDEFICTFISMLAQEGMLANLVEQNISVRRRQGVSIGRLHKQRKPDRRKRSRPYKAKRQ
Method in brief: as §1

EIF3F = EIF3F (UniProt O00303)
Method in brief: as §1

EIF3H = EIF3H (UniProt O15372)
Method in brief: as §1

FAM105A = molecular target: T3, FAM105A (UniProt Q9NUU6)
T3 sequence (whole entry): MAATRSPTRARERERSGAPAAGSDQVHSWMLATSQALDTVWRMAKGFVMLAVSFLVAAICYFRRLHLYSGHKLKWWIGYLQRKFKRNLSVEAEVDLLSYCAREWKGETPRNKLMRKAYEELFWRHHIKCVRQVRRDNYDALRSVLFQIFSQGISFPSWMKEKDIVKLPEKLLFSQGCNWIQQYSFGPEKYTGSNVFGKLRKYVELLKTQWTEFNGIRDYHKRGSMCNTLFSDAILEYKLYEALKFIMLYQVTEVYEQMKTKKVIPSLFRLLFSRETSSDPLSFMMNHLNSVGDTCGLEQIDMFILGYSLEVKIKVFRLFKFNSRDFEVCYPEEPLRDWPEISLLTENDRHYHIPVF
Method in brief: as §1

OTUB1 = OTUB1 (UniProt Q96FW1)
Method in brief: as §1

OTUD4 = molecular target: T4, OTUD4 (UniProt Q01804)
T4 sequence (whole entry): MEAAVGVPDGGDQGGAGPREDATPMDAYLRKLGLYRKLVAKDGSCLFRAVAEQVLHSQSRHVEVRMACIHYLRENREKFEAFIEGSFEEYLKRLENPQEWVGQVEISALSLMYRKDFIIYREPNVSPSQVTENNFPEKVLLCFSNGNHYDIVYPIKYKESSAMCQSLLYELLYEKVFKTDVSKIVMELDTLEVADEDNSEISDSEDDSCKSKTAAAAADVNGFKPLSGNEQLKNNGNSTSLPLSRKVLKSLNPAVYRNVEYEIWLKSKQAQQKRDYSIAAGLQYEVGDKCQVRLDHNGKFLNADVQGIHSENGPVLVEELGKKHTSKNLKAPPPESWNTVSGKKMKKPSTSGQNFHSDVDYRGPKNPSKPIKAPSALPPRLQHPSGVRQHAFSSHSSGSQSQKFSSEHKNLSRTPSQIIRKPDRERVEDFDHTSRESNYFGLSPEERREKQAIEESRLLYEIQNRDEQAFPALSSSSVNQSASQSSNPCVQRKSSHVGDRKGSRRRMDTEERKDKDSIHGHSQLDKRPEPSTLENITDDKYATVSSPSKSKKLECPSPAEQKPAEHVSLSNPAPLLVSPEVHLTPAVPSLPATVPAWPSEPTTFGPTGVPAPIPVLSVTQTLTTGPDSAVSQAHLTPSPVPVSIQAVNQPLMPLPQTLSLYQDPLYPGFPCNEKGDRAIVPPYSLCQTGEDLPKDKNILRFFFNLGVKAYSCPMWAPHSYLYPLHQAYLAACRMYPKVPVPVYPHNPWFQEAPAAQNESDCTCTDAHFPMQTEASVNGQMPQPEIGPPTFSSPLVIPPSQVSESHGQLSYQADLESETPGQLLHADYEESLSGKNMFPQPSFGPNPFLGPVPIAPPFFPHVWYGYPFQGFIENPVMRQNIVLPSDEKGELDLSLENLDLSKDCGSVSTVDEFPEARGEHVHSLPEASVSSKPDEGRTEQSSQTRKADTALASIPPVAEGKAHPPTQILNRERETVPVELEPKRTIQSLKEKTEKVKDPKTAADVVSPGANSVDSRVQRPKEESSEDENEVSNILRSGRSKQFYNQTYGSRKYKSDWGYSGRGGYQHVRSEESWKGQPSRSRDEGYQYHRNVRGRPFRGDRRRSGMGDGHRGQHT
Method in brief: as §1

OTUD5 = molecular target: T5, OTUD5 (UniProt Q96G74)
T5 sequence (whole entry): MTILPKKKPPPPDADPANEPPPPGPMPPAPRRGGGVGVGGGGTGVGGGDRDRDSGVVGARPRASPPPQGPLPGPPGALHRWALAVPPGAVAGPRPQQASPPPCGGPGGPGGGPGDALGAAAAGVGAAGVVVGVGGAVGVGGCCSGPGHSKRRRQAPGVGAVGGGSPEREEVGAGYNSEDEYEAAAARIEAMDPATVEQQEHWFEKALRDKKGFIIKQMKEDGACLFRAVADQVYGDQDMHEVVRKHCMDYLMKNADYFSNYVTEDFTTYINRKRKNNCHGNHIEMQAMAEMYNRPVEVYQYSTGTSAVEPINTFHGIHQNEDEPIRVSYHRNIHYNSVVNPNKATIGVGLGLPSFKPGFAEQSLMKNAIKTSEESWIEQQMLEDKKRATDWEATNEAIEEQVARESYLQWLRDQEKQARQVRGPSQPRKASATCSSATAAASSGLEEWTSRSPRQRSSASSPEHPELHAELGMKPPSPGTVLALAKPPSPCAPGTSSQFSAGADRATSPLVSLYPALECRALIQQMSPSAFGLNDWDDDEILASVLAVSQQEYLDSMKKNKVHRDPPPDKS
Method in brief: as §1

Measured: log2 ratio of Biotin-Ahx-Ub-VS probe labelling

OTUB1, sequence (Q96FW1 whole entry): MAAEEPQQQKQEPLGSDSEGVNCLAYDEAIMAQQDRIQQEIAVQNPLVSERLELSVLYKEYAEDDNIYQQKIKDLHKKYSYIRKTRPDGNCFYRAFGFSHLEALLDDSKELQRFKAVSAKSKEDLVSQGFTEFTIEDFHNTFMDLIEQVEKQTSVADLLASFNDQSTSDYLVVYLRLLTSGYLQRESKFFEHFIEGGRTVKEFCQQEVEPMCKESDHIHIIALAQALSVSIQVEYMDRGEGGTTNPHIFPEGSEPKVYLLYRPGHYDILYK
EIF3H, sequence (O15372 whole entry): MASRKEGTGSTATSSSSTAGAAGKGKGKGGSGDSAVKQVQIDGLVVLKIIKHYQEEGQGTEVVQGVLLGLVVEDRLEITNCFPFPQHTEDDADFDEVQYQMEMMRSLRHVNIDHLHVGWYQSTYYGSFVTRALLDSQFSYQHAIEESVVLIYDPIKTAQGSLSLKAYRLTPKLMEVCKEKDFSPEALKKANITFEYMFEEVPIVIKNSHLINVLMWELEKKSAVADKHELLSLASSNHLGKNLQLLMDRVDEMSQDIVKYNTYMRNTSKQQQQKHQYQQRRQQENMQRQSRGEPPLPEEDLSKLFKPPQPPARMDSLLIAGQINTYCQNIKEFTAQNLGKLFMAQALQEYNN
EIF3F, sequence (O00303 whole entry): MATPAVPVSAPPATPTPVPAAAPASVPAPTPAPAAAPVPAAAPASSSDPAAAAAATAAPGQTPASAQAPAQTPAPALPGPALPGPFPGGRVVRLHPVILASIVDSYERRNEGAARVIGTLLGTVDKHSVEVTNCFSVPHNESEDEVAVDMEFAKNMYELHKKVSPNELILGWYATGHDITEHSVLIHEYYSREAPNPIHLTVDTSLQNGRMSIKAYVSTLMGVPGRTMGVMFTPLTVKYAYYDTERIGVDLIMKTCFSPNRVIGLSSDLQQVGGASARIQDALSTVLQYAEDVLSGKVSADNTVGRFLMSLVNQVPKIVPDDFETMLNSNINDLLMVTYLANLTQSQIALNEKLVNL
ATXN3, sequence (P54252 whole entry): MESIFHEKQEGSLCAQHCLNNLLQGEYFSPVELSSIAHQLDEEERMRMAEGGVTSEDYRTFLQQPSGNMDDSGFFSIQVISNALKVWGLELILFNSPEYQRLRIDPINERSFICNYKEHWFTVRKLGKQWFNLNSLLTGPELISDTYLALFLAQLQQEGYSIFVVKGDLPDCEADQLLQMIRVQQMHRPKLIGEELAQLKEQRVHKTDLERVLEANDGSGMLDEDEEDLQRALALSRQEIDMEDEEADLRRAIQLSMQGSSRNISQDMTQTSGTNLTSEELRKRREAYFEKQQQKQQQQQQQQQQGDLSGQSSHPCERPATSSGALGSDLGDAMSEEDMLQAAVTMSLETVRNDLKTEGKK

Cl.O=C(CCl)NC1(c2ncccn2)CCC1
inactive: ALG13 0.0863 | ATXN3 0.0333 | BAP1 -0.171 | EIF3F -0.137 | EIF3H 0.137 | FAM105A -0.242 | OTUB1 -0.293 | OTUD4 -0.17 | OTUD5 0.0342
